Source: PubChem BioAssay (NCATS)
Values joined by “and” are separate entries in the source; they are usually repeats but may differ in a detail not shown here. Equal values may be shown once. Inconclusive results are not listed. Active and inactive are the calls of the source. Calls come from the whole dose curve; as a rule, active = well fitted curve in either direction with a large enough effect (not every such curve was filed as active); inconclusive = small, poorly fitted or top-dose-only effect, or another doubt; inactive = flat fitted curve, though single readings scatter.

Assay: NFAT Signaling Pathway (AID 444)
Details: Jurkat NFAT-bla M1, carbachol, beta-lactamase ratio, 5 h; at 17.2 µM (top of the series)
Description: NCGC Assay Overview: The nuclear factor of activated T cells (NFAT) family of transcription factors has been found primarily in most immune system cells and some other non-immune cells. NFAT plays the immunomodulatory role, primarily in T-cell activation and differentiation. NFAT target genes are also involved in the regulation of apoptosis and differentiation in non-immune cell types. The NFAT sequence was engineered to the upstream of the ?-lactamase reporter gene and transfected into Jurkat cells with co-transfection of muscarinic receptor1 [provided by Invitrogen Corp]. When an extracellular stimulus, such as carbachol, binds to the GPCR M1 receptor, it stimulates a signaling cascade that activates NFAT response element and ?-lactamase expression by phosphorylating the NFAT binding protein. This cell based ?-lactamase reporter gene assay can accurately monitor any changes occurring along the NFAT pathway, and can be used for screening small molecule inhibitor or activator upon activation by carbachol EC50 concentration. A small molecular library were screened in a titration series resulting in AC50s (can be either IC50s or EC50s).
NCGC Assay Protocol Summary: The cells were prepared in RPMI 1640 medium containing 0.1% dialyzed FBS and 25 mM HEPES at 1.6 x 10^6cell/ml. The assay was performed in 1536-well plate format as follows: 5 ul of cell preparation 23 nl of compounds 1ul of carbachol (final concentration 1 uM) Briefly centrifuge the plates and incubate at 37 °C for 5 hours 1 ul of CCF4 dye mixture Incubate the plates at RT for 1 hour Read the plate in EnVision plate reader (Ex= 405nm, and Em1=460nm and Em2=530nm). The %Activity was determined from the ratio of 460nm/530nm. Data normalization and AC50 calculations were accomplished using GeneData software.
% is set by controls: 0 for no effect and ±100 for the full control effect.

Structure (SMILES) | activity change, negative = inhibition
CN/C(=C\[N+](=O)[O-])NCCSCc1ccc(CN(C)C)o1 | -7.07% (inactive)
CCn1cc(C(=O)O)c(=O)c2cc3c(cc21)OCO3 | -7.01% (inactive)
C[C@H](CS)C(=O)N1CCC[C@H]1C(=O)O | 2% (inactive)
C=CCc1ccccc1OCC(O)CNC(C)C (stereo unspecified) | 5.58% (inactive)
CC(=O)Nc1nnc(S(N)(=O)=O)s1 | -0.673% (inactive) and -9.62% (inactive)
Fc1ccc(C(c2ccc(F)cc2)N2CCN(C/C=C/c3ccccc3)CC2)cc1 | -88.5% (active)
Cc1ccc(Cl)c(Nc2ccccc2C(=O)O)c1Cl | -24% (inactive) and 22.1% (inactive)
COCCc1ccc(OCC(O)CNC(C)C)cc1 (stereo unspecified) | -25.7% (inactive)
CC1=NS(=O)(=O)c2cc(Cl)ccc2N1 | -1.94% (inactive) and 7.03% (inactive)
OC(CCN1CCCCC1)(c1ccccc1)C1CCCCC1 (stereo unspecified) | -77.3% (active)
CC[N+](C)(C)c1cccc(O)c1 | -26.4% (inactive)
COCCCC/C(=N\OCCN)c1ccc(C(F)(F)F)cc1 | 24.5% (inactive)
CCN(CC)CC(=O)Nc1c(C)cccc1C | -9.77% (inactive) and 9.98% (inactive) and -29.3% (inactive)
C#CCN(C)CCCOc1ccc(Cl)cc1Cl | -4.25% (inactive)
Brc1c(NC2=NCCN2)ccc2nccnc12 | 15.8% (inactive)
CN(C)CCCN1c2ccccc2Sc2ccc(C(F)(F)F)cc21 | -88.2% (active)
CC(=O)OCC1=C(C(=O)O)N2C(=O)[C@@H](NC(=O)Cc3cccs3)[C@H]2SC1 | 0.294% (inactive)
CCn1nc(C(=O)O)c(=O)c2cc3c(cc21)OCO3 | 0.808% (inactive) and 1.97% (inactive)
O=C(O)CN(CCN(CC(=O)O)CC(=O)O)CCN(CC(=O)O)CC(=O)O | -4.47% (inactive)
COc1ccc2c(c1OC)C(=O)O[C@@H]2[C@H]1c2c(cc3c(c2OC)OCO3)CCN1C | -10.3% (inactive)
CN(C)CCOC(=O)COc1ccc(Cl)cc1 | 0.868% (inactive)
O=C1CC2(CCCC2)CC(=O)N1CCCCN1CCN(c2ncccn2)CC1 | -9.19% (inactive)
CCCOc1ccccc1-c1nc2n[nH]nc2c(=O)[nH]1 | 14.8% (inactive)

Same assay, conditions: Jurkat NFAT-bla M1, carbachol, beta-lactamase ratio, 5 h; at 38 µM (top of the series)

Structure (SMILES) | activity change, negative = inhibition
CN/C(=C\[N+](=O)[O-])NCCSCc1ccc(CN(C)C)o1 | 1.99% (inactive)
CSc1ccc(C(=O)c2[nH]c(=O)[nH]c2C)cc1 | -2.92% (inactive)
CCn1cc(C(=O)O)c(=O)c2cc3c(cc21)OCO3 | 7.6% (inactive)
C[C@H](CS)C(=O)N1CCC[C@H]1C(=O)O | -1.57% (inactive)
CN(C(=O)CCCOc1ccc2[nH]c(=O)ccc2c1)C1CCCCC1 | -14.2% (inactive)
NCCCNCCSP(=O)(O)O | -0.295% (inactive)
CC(=O)Nc1nnc(S(N)(=O)=O)s1 | 2.29% (inactive)
Cc1ccc(Cl)c(Nc2ccccc2C(=O)O)c1Cl | 0.114% (inactive)
CC1=NS(=O)(=O)c2cc(Cl)ccc2N1 | 2.63% (inactive)
CC[N+](C)(C)c1cccc(O)c1 | -18.1% (inactive)
CCN(CC)CC(=O)Nc1c(C)cccc1C | 0.823% (inactive)
C#CCN(C)CCCOc1ccc(Cl)cc1Cl | -1.82% (inactive)
Brc1c(NC2=NCCN2)ccc2nccnc12 | 1.97% (inactive)
CN(C)CCCN1c2ccccc2Sc2ccccc21 | -83.6% (active)
CCn1nc(C(=O)O)c(=O)c2cc3c(cc21)OCO3 | 8.98% (inactive)
O=C(O)CN(CCN(CC(=O)O)CC(=O)O)CCN(CC(=O)O)CC(=O)O | 2.2% (inactive)
CN(C)CCOC(=O)COc1ccc(Cl)cc1 | 7.1% (inactive)
CCCOc1ccccc1-c1nc2n[nH]nc2c(=O)[nH]1 | 2.4% (inactive)
